Experiment [1] can be described thus: APR_HepG2_NuclearSize_24hr: Apredica 24-hour HepG2 Assay for Nuclear Size (AID 2282907). The following applies: high-content imaging, actives raise or lower the signal. An outline of the steps:
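Compounds in DMSO (final 0.5%) were added to human HepG2 hepatoma cells at ten concentrations up to 200 uM for 24 hr. Fixed nuclei were stained with Hoechst 33342, and nuclear diameter was quantified from automated images.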

A short description of experiment [2]: APR_HepG2_CellLoss_24hr: Apredica 24-hour HepG2 Assay for Cell Loss (AID 2282908).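 On AC50: fit in both directions so a hit may be cell loss or gain.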 Particulars: high-content imaging. An outline of the steps: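 Cell number is quantified by fluorescence imaging of Hoechst 33342-stained nuclei following dosing at 0.39–200 uM in 0.5% DMSO. Curves are fitted in both directions from the DMSO baseline.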
A short description of experiment [3]: APR_HepG2_MitoticArrest_24hr: Apredica 24-hour HepG2 Assay for Mitotic Arrest (AID 2282910). Particulars: high-content imaging, actives raise or lower the signal. In a few lines:
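Compounds are dosed onto HepG2 cells across ten concentrations up to 200 uM for 24 hr. Cells are then fixed in 3.7% formaldehyde, permeabilised, and labelled for phospho-histone H3 and nuclei; images are scored by cell cycle analysis and fitted bidirectionally relative to DMSO.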

A short description of experiment [4]: APR_HepG2_MitoMembPot_24hr: Apredica 24-hour HepG2 Assay for Mitochondrial Membrane Potential (AID 2282911). The following applies: imaging, actives raise or lower the signal. An outline of the steps:
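Mitochondrial membrane potential imaged via MitoTracker Red CMXRos (250 nM, 30 min pre-fixation) in fixed HepG2 cells with Hoechst nuclear identification. Ten concentrations 0.39–200 uM, 24 h treatment, 0.5% DMSO; CCCP as positive control.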

The nature of experiment [5]: APR_HepG2_MitoMass_24hr: Apredica 24-hour HepG2 Assay for Mitochondrial Mass (AID 2282912). Particulars: high-content imaging, actives raise or lower the signal. An outline of the steps: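 The liver line HepG2 was dosed in duplicate across a 0.39–200 uM series, with final DMSO held at 0.5% v/v, and harvested at 24 hr. High-content imaging measured mitochondrial dye staining.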

Experiment [6] can be described thus: APR_HepG2_p53Act_24hr: Apredica 24-hour HepG2 Assay for p53 Activation (AID 2282913).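 Further: p53 protein immunofluorescence averaged per cell in HepG2 with Hoechst nuclei.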 The following applies: high-content imaging, actives raise or lower the signal. In a few lines:
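Fluorescence imaging of formaldehyde-fixed HepG2 cells labelled for p53 and with Hoechst, 24 h after dosing (0.39–200 uM, duplicate wells, 0.5% v/v DMSO). Signal fitted in both directions relative to DMSO.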

Experiment [7] in a line: APR_HepG2_CellCycleArrest_72hr: Apredica 72-hour HepG2 Assay for Cell Cycle Arrest (AID 2282914). The following applies: high-content imaging, actives raise or lower the signal. An outline of the steps: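 Read-out: nuclear DNA content from Hoechst 33342 high-content imaging (20x, six fields/well) after 3.7% formaldehyde fixation, fitted bidirectionally against DMSO. Treatment was 72 h in HepG2, ten concentrations 0.39–200 uM, duplicate, 0.5% DMSO.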

Experiment [8] can be described thus: APR_HepG2_CellLoss_72hr: Apredica 72-hour HepG2 Assay for Cell Loss (AID 2282915). The following applies: high-content imaging. An outline of the steps:
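Cell number comes from Hoechst 33342-labelled nuclei, imaged at 20x after 3.7% formaldehyde fixation. Dosing was 0.39–200 uM, ten concentrations in duplicate, 0.5% DMSO final, for 72 h. Bidirectional fit relative to DMSO baseline.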

A short description of experiment [9]: APR_HepG2_P-H2AX_72hr: Apredica 72-hour HepG2 Assay for H2AX Phosphorylation (AID 2282916).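 Further: phospho-histone H2A.x immunostain intensity per cell marking DNA damage.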 Particulars: imaging, actives raise or lower the signal. In a few lines:
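Following 72 hr treatment with 0.39–200 uM compound, HepG2 cells were formaldehyde-fixed, permeabilized and stained for phospho-H2A.x; signal was measured by high-content imaging and fitted bidirectionally against DMSO controls.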

A short description of experiment [10]: APR_HepG2_MitoMembPot_72hr: Apredica 72-hour HepG2 Assay for Mitochondrial Membrane Potential (AID 2282917). The following applies: imaging, actives raise or lower the signal. In a few lines:
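Membrane potential read by MitoTracker Red CMXRos (250 nM, 30 min, pre-fixation) fluorescence imaging of HepG2 after 72 hr exposure. Ten concentrations, 0.39–200 uM, duplicate wells, 0.5% DMSO; fitted in both directions against DMSO baseline.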

Experiment [11] is described as follows: APR_HepG2_MitoticArrest_72hr: Apredica 72-hour HepG2 Assay for Mitotic Arrest (AID 2282918). Particulars: high-content imaging, actives raise or lower the signal. In a few lines: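 High-content imaging of fixed human HepG2 cells after 72 h compound exposure (0.39–200 uM, duplicates, 0.5% DMSO); mitotic arrest scored from phospho-histone H3 and nuclear Hoechst staining relative to DMSO.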

Experiment [12] is described as follows: APR_HepG2_MicrotubuleCSK_72hr: Apredica 72-hour HepG2 Assay for Microtubule CSK Stabilty (AID 2282919). The following applies: HepG2 microtubule cytoskeleton, high-content imaging, actives raise or lower the signal. In a few lines: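 Read-out is tubulin fluorescence intensity from high-content imaging of HepG2 cells, with nuclei identified by Hoechst 33342. Treatment lasts 72 h at 0.39–200 uM, and curves are fitted bidirectionally against the DMSO negative control.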

The nature of experiment [13]: APR_HepG2_P-H2AX_24hr: Apredica 24-hour HepG2 Assay for H2AX Phosphorylation (AID 2282920). The following applies: high-content imaging, actives raise or lower the signal. An outline of the steps: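 High-content imaging of phospho-histone H2A.x immunofluorescence, nuclei counterstained with Hoechst 33342, in fixed HepG2 cells. Compounds ran 0.39–200 uM in duplicate for 24 h, final DMSO 0.5%. Signal change fitted both directions against DMSO.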

Experiment [14] can be described thus: APR_HepG2_StressKinase_72hr: Apredica 72-hour HepG2 Assay for Stress Kinase (AID 2282921). The following applies: HepG2 stress kinase (phospho-c-Jun) imaging, actives raise or lower the signal. An outline of the steps: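 Fluorescence intensity of Cy3-tagged anti-phospho-c-Jun antibody, quantified per cell from Hoechst-defined nuclei across six images per well, served as the read-out following 72 h exposure (0.39–200 uM, 0.5% v/v DMSO).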

Experiment [15] in a line: APR_HepG2_NuclearSize_72hr: Apredica 72-hour HepG2 Assay for Nuclear Size (AID 2282925). The following applies: high-content imaging, actives raise or lower the signal. An outline of the steps:
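HepG2; cpd 0.39–200 uM, 10 conc, duplicate; 72 h; DMSO 0.5% v/v; fix 3.7% formaldehyde 30 min RT; Triton permeabilization; Hoechst 2 ug/mL; HCS imaging 20x; nuclear diameter; gain/loss fit vs DMSO.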

Experiment [16] is described as follows: APR_HepG2_p53Act_72hr: Apredica 72-hour HepG2 Assay for p53 Activation (AID 2282923).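 Further: average cellular p53 protein immunofluorescence intensity in HepG2 cells.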 The following applies: high-content imaging, actives raise or lower the signal. In a few lines: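 HepG2 monolayers receive test compounds in duplicate at ten concentrations (0.39 through 200 uM) for 72 hr. They are then formaldehyde-fixed, antibody-labelled for p53, Hoechst-stained and imaged, with activity fitted bidirectionally versus DMSO.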

Experiment [17] in a line: APR_HepG2_MitoMass_72hr: Apredica 72-hour HepG2 Assay for Mitochondrial Mass (AID 2282924).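 Further: MitoTracker Red CMXRos stain intensity per cell imaged as mitochondrial mass.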 The following applies: high-content imaging, actives raise or lower the signal. An outline of the steps: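 HepG2, 72 hr cmpd, 10 conc 0.39–200 uM in dup, DMSO 0.5% v/v. MitoTracker Red CMXRos 250 nM 30 min pre-fix; formaldehyde 3.7% fix 30 min RT. HCS imaging, gain/loss fit vs DMSO.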

Active and inactive are the calls of the source. How the source made its calls: active means hit-call score of the fitted dose curve at least 0.9, where 1 is the maximum; inactive means score below 0.9.

On to `COC(=O)c1ccc(I)cc1S(=O)(=O)NC(=O)Nc1nc(C)nc(OC)n1`, for which the call in [1], in experiment [2], in experiment [3], in experiment [4], in [5] and in experiment [6] was inactive. For the same molecule, the result in experiment [7], in experiment [8], in [9], in experiment [10], in experiment [11] and in [12] was inactive. Further, the outcome in experiment [13], in experiment [14] and in experiment [15] was inactive.

With `O=C(c1ccc(O)cc1O)c1ccc(O)cc1O`, the outcome in [1], in experiment [2], in [3], in [5], in experiment [6] and in [8] was inactive. In addition, the outcome in experiment [9], in [10], in experiment [11], in experiment [12], in [13] and in experiment [14] was inactive. Also, the result in [16] and in [15] was inactive. Besides, the AC50 in experiment [4] is 2.29 µM (active); in experiment [17] it was 4.43 µM (active).

On to `CCCCC(CC)CN1C(=O)C2C3C=CC(C3)C2C1=O` (stereo not given), for which the call in [1], in [2], in [3], in experiment [4], in experiment [5] and in [6] was inactive. Moreover, the molecule was called inactive in [7], in [9], in experiment [10], in [11], in [13] and in experiment [14]. Further, the call in experiment [15] was inactive. In addition, the AC50 in [8] is 93.2 µM (active); in [12] it was 85.7 µM (active).

For the molecule `COc1nc(C)nc(NC(=O)NS(=O)(=O)c2ccccc2OCCCl)n1`, the outcome in [1], in experiment [2], in experiment [3], in [4], in experiment [5] and in experiment [6] was inactive. Moreover, the molecule was called inactive in experiment [8], in experiment [9], in experiment [10], in [11], in experiment [12] and in experiment [13]. For the same molecule, the molecule was called inactive in experiment [14] and in experiment [15].

As for `CCCN(CCC)c1c([N+](=O)[O-])cc(C(F)(F)F)c(N)c1[N+](=O)[O-]`, the outcome in experiment [1], in experiment [2], in [3], in experiment [5], in experiment [6] and in experiment [7] was inactive. Also, the molecule was classed as inactive in experiment [9], in experiment [10], in experiment [11], in experiment [13], in experiment [14] and in [15]. In addition, the AC50 in experiment [4] is 32.1 µM (active); in experiment [8], 33 µM (active); in [12], 51.2 µM (active).

As for `Oc1ccc(C(c2ccc(O)cc2)C(Cl)(Cl)Cl)cc1`, the call in experiment [1], in experiment [3], in experiment [4], in [5], in experiment [6] and in experiment [9] was inactive. In addition, the molecule was called inactive in experiment [10], in [12], in [13], in experiment [14], in experiment [16] and in experiment [15]. The AC50 in experiment [2] is 135 µM (active); in experiment [8], 33.4 µM (active); in experiment [11] it was 85.6 µM (active).

On to `CCN(Cc1c(F)cccc1Cl)c1c([N+](=O)[O-])cc(C(F)(F)F)cc1[N+](=O)[O-]`, for which the call in experiment [1], in experiment [2], in [3], in experiment [4], in experiment [5] and in experiment [6] was inactive. The result in [9], in [10], in experiment [11], in experiment [13], in [14] and in experiment [16] was inactive. The result in experiment [15] was inactive. Moreover, the AC50 in experiment [8] was 33.5 µM (active); in experiment [12], 34.6 µM (active).

As a reminder, the AC50 is the concentration at which the activity in the assay is half-maximal.

The values above are taken from PubChem BioAssay (EPA / NIEHS).
